{
  "source": "the supplement of paper PMC7695840",
  "key": {"[1]": {"system": "Staphylococcus aureus MW2 delta-mecA (mecA-)", "experiment": "normalized GFP fluorescence (growth of mecA- strain) (fraction of control range); higher = more growth of mecA- strain", "details": "compound concentration: 150 uM; cefoxitin: subinhibitory; fluorescent label: GFP", "outline": "(§1)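 Pre-induced S. aureus MW2 cells carrying the gene (DsRed) and deletion cells lacking it (GFP) were combined 1:1 in LB containing a subinhibitory antibiotic dose set each day, then dispensed at 5 µL/well onto 150 μM compound (1.5% DMSO) in 1536-well plates as a single replicate. After 20 h at 37 °C and 90% humidity without shaking, DsRed (540/590) and GFP (485/520) were read. Each channel was scaled per plate between the medians of the single-strain controls, and plates with high untreated ratios and rows with DsRed/GFP >10 were excluded.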"}, "[2]": {"system": "Staphylococcus aureus MW2 (mecA+)", "experiment": "normalized DsRed fluorescence (growth of mecA+ strain) (fraction of control range); higher = more growth of mecA+ strain", "details": "compound concentration: 150 uM; cefoxitin: subinhibitory; fluorescent label: DsRed", "outline": "as §1"}},
  "note": "Counter-ions that a name gives are not always drawn.",
  "data": [
    {"smiles": "COc1cc2nc(N3CCN(C(=O)C4COc5ccccc5O4)CC3)nc(N)c2cc1OC", "note": "(configuration not stated) [Doxazosin mesylate]", "values": [
      {"measurement": "normalized GFP fluorescence", "setting": "[1]", "result": 0.0162},
      {"measurement": "normalized DsRed fluorescence", "setting": "[2]", "result": 1.12}
    ]},
    {"smiles": "CC1(C)NC(=O)N(c2ccc([N+](=O)[O-])c(C(F)(F)F)c2)C1=O", "values": [
      {"measurement": "normalized GFP fluorescence", "setting": "[1]", "result": 0.333},
      {"measurement": "normalized DsRed fluorescence", "setting": "[2]", "result": 0.86}
    ]},
    {"smiles": "C[C@@H]1[C@H](O)[C@@H](C)/C=C/C=C/C=C/C=C/C=C/C=C/C=C/[C@H](O[C@@H]2O[C@H](C)[C@@H](O)[C@H](N)[C@@H]2O)C[C@@H]2O[C@](O)(C[C@@H](O)C[C@@H](O)[C@H](O)CC[C@@H](O)C[C@@H](O)CC(=O)O[C@H]1C)C[C@H](O)[C@H]2C(=O)O", "values": [
      {"measurement": "normalized GFP fluorescence", "setting": "[1]", "result": 0.269},
      {"measurement": "normalized DsRed fluorescence", "setting": "[2]", "result": 0.735}
    ]},
    {"smiles": "Nc1ccc(C(=O)NCC(=O)O)cc1", "values": [
      {"measurement": "normalized GFP fluorescence", "setting": "[1]", "result": 0.297},
      {"measurement": "normalized DsRed fluorescence", "setting": "[2]", "result": 0.671}
    ]},
    {"smiles": "CC(=O)O[C@]1(C(C)=O)CC[C@H]2[C@@H]3C=C(Cl)C4=CC(=O)CC[C@]4(C)[C@H]3CC[C@@]21C", "values": [
      {"measurement": "normalized GFP fluorescence", "setting": "[1]", "result": 0.23},
      {"measurement": "normalized DsRed fluorescence", "setting": "[2]", "result": 0.594}
    ]},
    {"smiles": "C[C@]12CC[C@@H]3c4ccc(O)cc4CC[C@H]3[C@@H]1C[C@@H](O)[C@@H]2O", "values": [
      {"measurement": "normalized GFP fluorescence", "setting": "[1]", "result": 0.63},
      {"measurement": "normalized DsRed fluorescence", "setting": "[2]", "result": 0.459}
    ]},
    {"smiles": "NC(=O)[C@@H]1CCCN1C(=O)[C@H](Cc1c[nH]cn1)NC(=O)[C@@H]1CCC(=O)N1", "values": [
      {"measurement": "normalized GFP fluorescence", "setting": "[1]", "result": 0.621},
      {"measurement": "normalized DsRed fluorescence", "setting": "[2]", "result": 0.766}
    ]},
    {"smiles": "O=C(CCCN1CCC(O)(c2ccc(Cl)cc2)CC1)c1ccc(F)cc1", "values": [
      {"measurement": "normalized GFP fluorescence", "setting": "[1]", "result": 0.45},
      {"measurement": "normalized DsRed fluorescence", "setting": "[2]", "result": 1.19}
    ]},
    {"smiles": "C[N+]1(C)[C@@H]2C[C@@H](OC(=O)C(O)(c3cccs3)c3cccs3)C[C@H]1[C@@H]1O[C@@H]12", "note": "[Tiotropium Bromide hydrate]", "values": [
      {"measurement": "normalized GFP fluorescence", "setting": "[1]", "result": 0.394},
      {"measurement": "normalized DsRed fluorescence", "setting": "[2]", "result": 0.674}
    ]},
    {"smiles": "COC(c1ccccc1)(c1ccccc1)[C@H](Oc1nc(C)cc(C)n1)C(=O)O", "note": "[Ambrisentan]", "values": [
      {"measurement": "normalized GFP fluorescence", "setting": "[1]", "result": 0.466},
      {"measurement": "normalized DsRed fluorescence", "setting": "[2]", "result": 0.281}
    ]},
    {"smiles": "CN1CC(=O)N2[C@H](c3ccc4c(c3)OCO4)c3[nH]c4ccccc4c3C[C@@H]2C1=O", "values": [
      {"measurement": "normalized GFP fluorescence", "setting": "[1]", "result": 0.112},
      {"measurement": "normalized DsRed fluorescence", "setting": "[2]", "result": 0.636}
    ]},
    {"smiles": "NC(=O)c1ccccc1O", "values": [
      {"measurement": "normalized GFP fluorescence", "setting": "[1]", "result": 0.52},
      {"measurement": "normalized DsRed fluorescence", "setting": "[2]", "result": 0.666}
    ]},
    {"smiles": "Cc1ccc(Nc2c(F)cccc2Cl)c(CC(=O)O)c1", "values": [
      {"measurement": "normalized GFP fluorescence", "setting": "[1]", "result": 0.0553},
      {"measurement": "normalized DsRed fluorescence", "setting": "[2]", "result": 0.183}
    ]},
    {"smiles": "O=c1[nH]c(=O)n([C@H]2C[C@H](O)[C@@H](CO)O2)cc1I", "note": "[Idoxuridin]", "values": [
      {"measurement": "normalized GFP fluorescence", "setting": "[1]", "result": 0.512},
      {"measurement": "normalized DsRed fluorescence", "setting": "[2]", "result": 0.959}
    ]},
    {"smiles": "CN(C)CCC[C@@]1(c2ccc(F)cc2)OCc2cc(C#N)ccc21", "values": [
      {"measurement": "normalized GFP fluorescence", "setting": "[1]", "result": 0.12},
      {"measurement": "normalized DsRed fluorescence", "setting": "[2]", "result": 0.762}
    ]},
    {"smiles": "CCOC(=O)[C@H](CCc1ccccc1)N[C@@H](C)C(=O)N1[C@H](C(=O)O)C[C@@H]2CCC[C@@H]21", "values": [
      {"measurement": "normalized GFP fluorescence", "setting": "[1]", "result": 0.338},
      {"measurement": "normalized DsRed fluorescence", "setting": "[2]", "result": 0.71}
    ]},
    {"smiles": "CO/N=C(\\C(=O)N[C@@H]1C(=O)N2C(C(=O)O)=C(C[N+]3(C)CCCC3)CS[C@H]12)c1csc(N)n1", "values": [
      {"measurement": "normalized GFP fluorescence", "setting": "[1]", "result": 0.0193},
      {"measurement": "normalized DsRed fluorescence", "setting": "[2]", "result": 0.073}
    ]},
    {"smiles": "CN(C)c1cc(NC(=O)CNC(C)(C)C)c(O)c2c1C[C@H]1C[C@H]3[C@H](N(C)C)C(O)=C(C(N)=O)C(=O)[C@@]3(O)C(O)=C1C2=O", "note": "[Tigecycline]", "values": [
      {"measurement": "normalized GFP fluorescence", "setting": "[1]", "result": 0.473},
      {"measurement": "normalized DsRed fluorescence", "setting": "[2]", "result": 0.779}
    ]},
    {"smiles": "CCOC(=O)C(C)(C)Oc1ccc(Cl)cc1", "values": [
      {"measurement": "normalized GFP fluorescence", "setting": "[1]", "result": 0.258},
      {"measurement": "normalized DsRed fluorescence", "setting": "[2]", "result": 0.633}
    ]},
    {"smiles": "CN(C)CCOC(C)(c1ccccc1)c1ccccn1", "note": "(configuration not stated)", "values": [
      {"measurement": "normalized GFP fluorescence", "setting": "[1]", "result": 0.411},
      {"measurement": "normalized DsRed fluorescence", "setting": "[2]", "result": 0.892}
    ]},
    {"smiles": "CN1CCC[C@@H]1CCO[C@](C)(c1ccccc1)c1ccc(Cl)cc1", "note": "[Clemastine Fumarate]", "values": [
      {"measurement": "normalized GFP fluorescence", "setting": "[1]", "result": 0.00687},
      {"measurement": "normalized DsRed fluorescence", "setting": "[2]", "result": 0.338}
    ]},
    {"smiles": "NC[C@@H]1O[C@H](O[C@H]2[C@@H](O)[C@H](O[C@@H]3[C@@H](O)[C@H](N)C[C@H](N)[C@H]3O[C@H]3O[C@H](CO)[C@@H](O)[C@H](O)[C@H]3N)O[C@@H]2CO)[C@H](N)[C@@H](O)[C@@H]1O", "values": [
      {"measurement": "normalized GFP fluorescence", "setting": "[1]", "result": 0.422},
      {"measurement": "normalized DsRed fluorescence", "setting": "[2]", "result": 0.794}
    ]},
    {"smiles": "CCCSc1nc(N[C@@H]2C[C@H]2c2ccc(F)c(F)c2)c2nnn([C@@H]3C[C@H](OCCO)[C@@H](O)[C@H]3O)c2n1", "note": "[Ticagrelor]", "values": [
      {"measurement": "normalized GFP fluorescence", "setting": "[1]", "result": -0.0296},
      {"measurement": "normalized DsRed fluorescence", "setting": "[2]", "result": -0.0335}
    ]},
    {"smiles": "Nc1ncnc2c1ncn2[C@@H]1O[C@H](COP(=O)(O)O)[C@@H](O)[C@H]1O", "values": [
      {"measurement": "normalized GFP fluorescence", "setting": "[1]", "result": 0.4},
      {"measurement": "normalized DsRed fluorescence", "setting": "[2]", "result": 0.484}
    ]},
    {"smiles": "Cc1cn([C@@H]2C[C@@H](O)[C@H](CO)O2)c(=O)[nH]c1=O", "note": "[Telbivudine (Sebivo, Tyzeka)]", "values": [
      {"measurement": "normalized GFP fluorescence", "setting": "[1]", "result": 0.205},
      {"measurement": "normalized DsRed fluorescence", "setting": "[2]", "result": 0.951}
    ]},
    {"smiles": "Cc1ccccc1C(OCCN(C)C)c1ccccc1", "note": "(configuration not stated)", "values": [
      {"measurement": "normalized GFP fluorescence", "setting": "[1]", "result": 0.779},
      {"measurement": "normalized DsRed fluorescence", "setting": "[2]", "result": 1.23}
    ]},
    {"smiles": "CC[C@@H](CO)NCCN[C@@H](CC)CO", "values": [
      {"measurement": "normalized GFP fluorescence", "setting": "[1]", "result": 0.377},
      {"measurement": "normalized DsRed fluorescence", "setting": "[2]", "result": 0.991}
    ]},
    {"smiles": "CC1=C(/C=C/C(C)=C/C=C/C(C)=C/CO)C(C)(C)CCC1", "values": [
      {"measurement": "normalized GFP fluorescence", "setting": "[1]", "result": 0.232},
      {"measurement": "normalized DsRed fluorescence", "setting": "[2]", "result": 0.677}
    ]},
    {"smiles": "CC(=O)[C@H]1CC[C@H]2[C@@H]3C[C@H](C)C4=CC(=O)CC[C@]4(C)[C@H]3[C@@H](O)C[C@]12C", "values": [
      {"measurement": "normalized GFP fluorescence", "setting": "[1]", "result": 0.258},
      {"measurement": "normalized DsRed fluorescence", "setting": "[2]", "result": 0.378}
    ]},
    {"smiles": "CCOc1cc(CC(=O)N[C@@H](CC(C)C)c2ccccc2N2CCCCC2)ccc1C(=O)O", "values": [
      {"measurement": "normalized GFP fluorescence", "setting": "[1]", "result": -0.00461},
      {"measurement": "normalized DsRed fluorescence", "setting": "[2]", "result": 0.578}
    ]},
    {"smiles": "CO[C@@]1(NC(=O)CSCC#N)C(=O)N2C(C(=O)O)=C(CSc3nnnn3C)CS[C@@H]21", "values": [
      {"measurement": "normalized GFP fluorescence", "setting": "[1]", "result": 0.268},
      {"measurement": "normalized DsRed fluorescence", "setting": "[2]", "result": 0.711}
    ]}
  ]
}
